Out of some 5,500 compounds screened, about 2,000 (36%) were called active. Not shown: some 18% with an inconclusive outcome. No stated cut-off is given here; in the data, active means normalized growth mostly below about 0.91 (no sharp cut-off); inconclusive means no clear call, values can overlap the other calls; inactive means mostly above about 0.92. This is one part of the list.
Assay: chemical genetic growth profiling, strain panel (AID 1159580);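 further: tested at 20 µM; growth read once vehicle control cultures reached saturation at 30 °C; 1 = growth at the plate median or of vehicle wells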
Conditions: S. cerevisiae deletion strains, growth OD
[1] = locus YHR030C, strain SLT2, stronger effect = lower value
[2] = locus YHR079C, strain IRE1, stronger effect = lower value
[3] = locus YJL095W, strain BCK1, stronger effect = lower value
[4] = locus YJR066W, strain TOR1, stronger effect = lower value
[5] = locus YLR113W, strain HOG1, stronger effect = lower value
[6] = locus YNL183C, strain NPR1, stronger effect = lower value
[7] = locus YOR231W, strain MKK1, stronger effect = lower value
[8] = locus YPL256C, strain CLN2, stronger effect = lower value

Measured: normalized growth

OC1CCN(c2cc(C(F)(F)F)nc3cc(Cl)cc(Cl)c23)CC1
active: [1] 0.793
inactive: locus YAR019C, strain CDC15, stronger effect = lower value 0.982 | locus YBL105C, strain PKC1, stronger effect = lower value 0.984 | locus YBR135W, strain CKS1, stronger effect = lower value 0.978 | locus YBR136W, strain MEC1, stronger effect = lower value 0.978 | locus YBR160W, strain CDC28, stronger effect = lower value 0.973 | locus YDL017W, strain CDC7, stronger effect = lower value 0.977 | locus YDL028C, strain MPS1, stronger effect = lower value 0.982 | locus YDL101C, strain DUN1, stronger effect = lower value 0.976 | locus YDL108W, strain KIN28, stronger effect = lower value 0.979 | locus YDL132W, strain cdc53, stronger effect = lower value 0.969 | locus YDL214C, strain PRR2, stronger effect = lower value 0.98 | locus YDR052C, strain DBF4, stronger effect = lower value 0.989 | locus YDR054C, strain cdc34, stronger effect = lower value 0.969 | locus YDR226W, strain ADK1, stronger effect = lower value 0.973 | locus YDR477W, strain SNF1, stronger effect = lower value 0.913 | locus YER123W, strain YCK3, stronger effect = lower value 0.965 | locus YER133W, strain GLC7, stronger effect = lower value 0.971 | locus YFL009W, strain cdc4, stronger effect = lower value 0.986 | locus YFL029C, strain CAK1, stronger effect = lower value 0.984 | locus YFR003C, strain YPI1, stronger effect = lower value 0.978 | locus YFR019W, strain FAB1, stronger effect = lower value 1 | locus YFR028C, strain CDC14, stronger effect = lower value 0.979 | locus YGR040W, strain KSS1, stronger effect = lower value 0.921 | locus YGR052W, strain FMP48, stronger effect = lower value 1.1 | locus YGR092W, strain DBF2, stronger effect = lower value 0.994 | [2] 0.979 | locus YHR082C, strain KSP1, stronger effect = lower value 1.06 | locus YHR205W, strain SCH9, stronger effect = lower value 0.975 | locus YIL147C, strain SLN1, stronger effect = lower value 0.976 | [3] 0.887 | locus YJL128C, strain PBS2, stronger effect = lower value 0.989 | locus YJL157C, strain FAR1, stronger effect = lower value 0.972 | locus YJR016C, strain ILV3, stronger effect = lower value 0.984 | locus YJR066W, strain TOR1 (second series), stronger effect = lower value 0.963 | [4] 0.938 | locus YKL048C, strain ELM1, stronger effect = lower value 0.979 | locus YKL067W, strain YNK1, stronger effect = lower value 0.977 | locus YKL101W, strain HSL1, stronger effect = lower value 0.984 | locus YKL193C, strain SDS22, stronger effect = lower value 0.969 | locus YKL203C, strain TOR2, stronger effect = lower value 0.987 | [5] 0.951 | locus YLR133W, strain CKI1, stronger effect = lower value 0.976 | locus YLR403W, strain SFP1, stronger effect = lower value 0.992 | locus YML070W, strain DAK1, stronger effect = lower value 0.969 | locus YMR001C, strain CDC5, stronger effect = lower value 0.971 | locus YMR205C, strain PFK2 (second series), stronger effect = lower value 0.975 | locus YMR277W, strain FCP1, stronger effect = lower value 0.97 | locus YNL006W, strain LST8, stronger effect = lower value 0.968 | locus YNL020C, strain ARK1, stronger effect = lower value 0.972 | locus YNL161W, strain CBK1, stronger effect = lower value 0.975 | [6] 0.971 | locus YNL207W, strain RIO2, stronger effect = lower value 0.979 | locus YNL222W, strain SSU72, stronger effect = lower value 0.98 | locus YNL307C, strain MCK1 (second series), stronger effect = lower value 0.962 | locus YOL078W, strain AVO1, stronger effect = lower value 0.98 | locus YOL136C, strain PFK27, stronger effect = lower value 0.981 | locus YOR061W, strain CKA2, stronger effect = lower value 0.964 | locus YOR119C, strain RIO1, stronger effect = lower value 1.01 | [7] 0.946 | locus YOR329C, strain SCD5, stronger effect = lower value 0.986 | locus YPL031C, strain PHO85, stronger effect = lower value 0.908 | locus YPL153C, strain RAD53, stronger effect = lower value 0.937 | locus YPL204W, strain HRR25, stronger effect = lower value 0.938 | locus YPL209C, strain IPL1, stronger effect = lower value 0.971 | [8] 0.947 | locus YPR025C, strain CCL1, stronger effect = lower value 0.969 | locus YPR106W, strain ISR1, stronger effect = lower value 0.991 | locus YPR111W, strain DBF20, stronger effect = lower value 0.985 | strain NNK1, stronger effect = lower value 1 | strain TSCII, stronger effect = lower value 0.97

CC(=O)Nc1c(I)c(NC(C)=O)c(I)c(C(=O)O)c1I
inactive: [1] 0.975 | [2] 1 | [3] 0.989 | [4] 0.932 | [5] 0.977 | [6] 0.941 | [7] 0.99 | [8] 0.974

From PubChem BioAssay AID1159580 (chemical genetic matrix, 2015)
